In PMC5540273 (PLoS ONE, 2017):
Read-outs that look alike come from different tables or passages of the source.

Legend:
GRK3 = tested on: T1, GRK3; conditions: concentration: 1 μM, replicates: in singlicate; n = 1
T1 construct: gene ADRBK2

GRK4 = conditions: concentration: 1 μM, replicates: in singlicate; n = 1
GRK7 = conditions: concentration: 1 μM, replicates: in singlicate; n = 1
GSK3A = conditions: concentration: 1 μM, replicates: in singlicate; n = 1
GSK3B = conditions: n = 1
HASPIN = tested on: T2, HASPIN; conditions: concentration: 1 μM, replicates: in singlicate; n = 1
T2 construct: gene GSG2

HCK = conditions: concentration: 1 μM, replicates: in singlicate; n = 1
HIPK1 = conditions: concentration: 1 μM, replicates: in singlicate; n = 1
HIPK2 = conditions: concentration: 1 μM, replicates: in singlicate; n = 1
HIPK3 = conditions: concentration: 1 μM, replicates: in singlicate; n = 1
[1] = concentration: 1 μM, replicates: in singlicate
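Further: KINOMEscan kinase panel screen.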

Structure (SMILES)	%Inh (GRK3) [%]	%Inh (GRK4) [%]	%Inh (GRK7) [%]	%Inh (GSK3A) [%]	%Inh (GSK3B; [1]) [%]	%Inh (HASPIN) [%]	%Inh (HCK) [%]	%Inh (HIPK1) [%]	%Inh (HIPK2) [%]	%Inh (HIPK3) [%]	%Inh (GSK3B; 1 µM) [%]
Cn1cnc2c(N)ncnc21 [SKF-97623]	26	21	0	0	0	0	0	0	11	0	–
CNC(=O)c1ccc(C)c(-n2c(C)cc(OCc3ccc(F)cc3F)c(Br)c2=O)c1	0	2	0	0	0	18	0	0	0	0	–
O=C1NC(=O)C(c2ccc(Cl)cc2)=C1Nc1ccc(O)cc1 [SB-340867]	0	0	0	29	–	9	0	0	0	0	0
Cc1c(Cn2c3ccccc3n3c(=O)cc(N4CCOCC4)nc23)cccc1C(F)(F)F [GSK2306394]	0	0	0	13	18	0	0	0	0	16	–
Cc1c(Cn2c(C)c(C)n3c(=O)cc(N4CCOCC4)nc23)cccc1C(F)(F)F [GSK2328680]	0	0	0	13	11	0	0	0	0	13	–
CCn1c(-c2ccccc2)nc2cnccc21 [SB-733416]	70	29	0	0	25	0	17	0	0	10	–
CS(=O)(=O)CCNCc1nc(-c2ccc3ncnc(Nc4ccc5c(cnn5Cc5ccccc5)c4)c3c2)cs1.Cl.Cl [GW569716]	41	0	0	0	0	18	0	0	0	0	–
FC(F)(F)c1ccccc1-c1cc(-c2c[nH]nc2-c2ccccn2)ccn1 [GW679396]	14	0	0	2	12	0	0	0	0	17	–
Cc1ccc(-c2nc(Nc3ccncc3)c3ccccc3n2)s1 [GSK189015]	0	13	0	18	28	54	10	0	0	41	–
CCc1ccc(-c2ccc3c(c2)-c2n[nH]cc2S(=O)(=O)N3C)cc1	0	0	0	35	0	4	16	0	0	0	–
CC(=O)c1c(C)c2cnc(Nc3ccn(C)n3)nc2n(C2CCCC2)c1=O	17	0	0	12	0	0	29	14	31	13	–
Cc1nccc(-c2c(-c3ccc(F)cc3)ncn2CCCN2CCOCC2)n1.Cl [SB-282975]	34	0	23	23	17	23	8	0	0	14	–
COc1ccc(Nc2nccc(-c3ccc(NC(=O)c4cc5cc(F)ccc5[nH]4)cc3)n2)cc1 [GSK1229496]	22	0	0	0	0	41	0	0	0	0	–
Cc1ccc(NC(=O)Nc2ccc(Cl)cc2)cc1-c1ccc(C(=O)Nc2ccncc2)cc1 [GSK1398472]	17	25	0	0	7	0	0	0	0	5	–
Cc1ccc(NC(=O)Nc2ccc(Cl)c(C(F)(F)F)c2)cc1-c1ccc(C(=O)Nc2ccncc2)cc1 [GSK1398470]	0	10	0	21	10	10	0	0	0	0	–
Fc1ccc(-c2nc3n(c2-c2ccncc2)CCS3)cc1 [GI98581]	21	0	0	14	19	13	0	0	0	0	–
Cc1ccc(NC(=O)Nc2ccccc2F)cc1-c1ccc(C(=O)Nc2ccncc2)cc1 [GSK1398477]	0	30	0	25	3	0	0	0	0	10	–

Structure (SMILES)	%Inh (GRK3) [%]	%Inh (GRK4) [%]	%Inh (GRK7) [%]	%Inh (GSK3A) [%]	%Inh (GSK3B; [1]) [%]	%Inh (HASPIN) [%]	%Inh (HCK) [%]	%Inh (HIPK1) [%]	%Inh (HIPK2) [%]	%Inh (HIPK3) [%]	%Inh (GSK3B; 1 µM) [%]
CN1c2ccc(-c3ccc(C(N)=O)cc3)cc2-c2[nH]ncc2S1(=O)=O	0	0	0	25	13	28	0	41	23	19	–
O=C(Nc1n[nH]c2nc(-c3cccs3)c(Br)cc12)C1CCCC1 [SB-743341]	24	33	11	96.6	–	0	8	20	25	52	81
O=C1NC(=O)C(c2ccc(Cl)cc2)=C1Nc1cccc(Cl)c1 [SB-317651]	0	21	30	0	–	0	0	19	34	0	15
NS(=O)(=O)c1cccc(N/C=C2\C(=O)Nc3ccc(S(=O)(=O)Cc4c(Cl)cccc4Cl)cc32)c1 [GSK398099]	0	0	0	0	20	4	0	0	0	12	–
Cn1cncc1C(=O)NC1CCN(c2ccnc(Nc3ccc(F)cc3)n2)C1 (stereo not shown) [GSK1379717]	0	0	0	12	8	0	0	0	0	3	–
COc1ccc(Nc2nccc(NCCNC(=O)Nc3cc(C)ccc3C)n2)cc1 [GSK1379899]	0	12	0	0	0	0	78	0	0	0	–
CS(=O)(=O)CCNCc1nc(-c2ccc3ncnc(Nc4ccc(OCc5ccccc5)c(Cl)c4)c3c2)cs1.Cl [GW582764]	99.4	4	0	20	3	32	0	0	0	0	–
O=c1cc(N2CCOCC2)nc2n(Cc3ccccc3F)ccn12 [GSK2297428]	0	0	0	80	3	35	0	33	0	35	–
COc1ccc(-c2coc3ccc(-c4nnc(C)o4)cc23)cc1	0	0	0	11	0	18	0	37	0	0	–
COc1cccc(CNC(=O)NC2CCN(c3ccnc(Nc4ccc(F)cc4)n3)C2)c1 (stereo not shown) [GSK1379723]	37	6	5	11	13	0	0	0	0	36	–
COc1ccc(Nc2nccc(N3CCC(NC(=O)C(C)c4ccc(Cl)cc4)C3)n2)cc1 (stereo not shown) [GSK1379735]	20	31	0	34	0	13	0	0	0	4	–
CNc1nc(-c2ccc3c(N)n[nH]c3c2)cc(N2C[C@@H](C(=O)Nc3ccccc3)CC[C@H]2C)n1 [GSK2298859]	0	0	0	26	0	13	0	0	0	1	–
CNc1cc(-c2ccc3c(N)n[nH]c3c2)nc(N)n1 [GSK2224810]	10	0	0	6	0	61	0	14	0	18	–
CNc1nc(-c2ccc3c(N)n[nH]c3c2)cc(N2C[C@@H](C(=O)NC3CCCCC3)OC[C@H]2C)n1 [GSK2375584]	37	4	0	10	14	30	0	24	0	2	–
Cc1ccccc1-c1cc(-c2c[nH]nc2-c2ccccn2)ccn1 [GW680061]	37	0	0	0	1	0	0	4	0	10	–
Fc1ccc(-c2nc[nH]c2-c2ccncc2)cc1 [SB-217360]	11	19	0	0	13	57	20	34	10	7	–
CC[C@@H]1CO[C@H](C(=O)Nc2ccccc2)CN1c1cc(-c2ccc3c(N)n[nH]c3c2)nc(NC)n1 [GSK2376236]	0	0	0	12	17	0	0	9	0	4	–
